Measurements: PubChem BioAssay (EPA / NIEHS)
Where “and” joins values, the source holds several entries; their conditions need not be identical. Identical values can stand only once. Results filed as inconclusive are left out. A structure can be active in one record and inactive in another. Calls of active or inactive are those of the source. How the source made its calls, unless noted: active means hit-call score of the fitted dose curve at least 0.9, where 1 is the maximum; inactive means score below 0.9.

Experiments:
[1] = BSK_BT_PBMCCytotoxicity: PBMC Cytotoxicity Assessment in the BioMAP Diversity Plus: BT Assay (AID 2284225); conditions: primary human B cells with PBMC;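 further: PBMC viability measured by Alamar Blue dye reduction fluorescence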
Summary of the method: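 Viability by Alamar Blue reduction (6 h, ex/em 546/580 nm) after 90 h culture of SEB/TSST-1-activated PBMC (20 ng/mL each) given compound 1 h before activation. DMSO served as baseline for curve fitting.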

[2] = read-out: Secreted IgG (sIgG), gene 3500; assay: BSK_BT_sIgG: BioMAP Diversity Plus: BT Assay for Secreted IgG (sIgG) Biomarker Activity (AID 2284226); conditions: primary human B cells with PBMC
Summary of the method: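 ELISA quantitation of secreted IgG from human B cells co-cultured with PBMC, sampled 24 h post-dosing. Values fitted relative to DMSO vehicle as baseline, positive fitting direction.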

[3] = BSK_BT_Bcell_Proliferation: Viability Assessment in the BioMAP Diversity Plus: BT Assay for B cell Proliferation (AID 2284227); conditions: primary human B cells with PBMC
Summary of the method: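 Human B cell/PBMC co-culture; test chemical added; 72 h; TCA fix (10%), 0.1% SRB stain, A560 for total protein as a proliferation read-out; positive-direction fit vs DMSO baseline.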

[4] = read-out: Interleukin 6 (IL6), IL6 (gene 3569); assay: BSK_BT_xIL6: BioMAP Diversity Plus: BT Assay for Interleukin 6 (IL6) Biomarker Activity (AID 2284228); conditions: primary human B cells with PBMC
Summary of the method: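 B cells and peripheral blood mononuclear cells (human primary co-culture) were dosed with chemical, and after 24 h IL-6 released into the medium was measured by Luminex xMAP. Responses were analysed as gain of signal over DMSO control.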

[5] = read-out: Interleukin 17A (IL17A), IL17A (gene 3605); assay: BSK_BT_xIL17A: BioMAP Diversity Plus: BT Assay for Interleukin 17A (IL17A) Biomarker Activity (AID 2284229); conditions: primary human B cells with PBMC
Summary of the method: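 Secreted IL-17A was the measured endpoint, read by Luminex xMAP multiplex in supernatants of a human B cell/PBMC co-culture harvested 24 h after chemical dosing. Signal increase relative to DMSO defined activity.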

[6] = CCTE_Mundy_HCI_Cortical_Synap_Neur_Matur_NeuriteCount: CCTE's Synaptogenesis and Neurite Maturation Assay in rat cortical cells for Neurite Count, Mundy Lab (AID 2284222)
Summary of the method: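 Rat cortical neurons, 96-well; AraC DIV 5; chemical + media change DIV 7; end DIV 12. Fix PFA/Hoechst, anti-MAP2 + anti-synaptophysin IF. HCI neurite count vs DMSO baseline.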

[7] = CCTE_Mundy_HCI_Cortical_Synap_Neur_Matur_CellBodySpotCount: CCTE's Synaptogenesis and Neurite Maturation Assay in rat cortical cells for Cell Body Spot Count, Mundy Lab (AID 2284223)
Summary of the method: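 Rat cortical neurons; AraC @ DIV 5; dose + media change DIV 7; fix DIV 12; anti-MAP2/anti-synaptophysin IF, Hoechst; HCI count of soma synaptophysin puncta/neuron; DMSO = negative control.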

[8] = CCTE_Mundy_HCI_hNP1_Pro_ResponderAvgInten: CCTE's Proliferation Assay in human neuroprogenitor cells, Mundy Lab (AID 2284224; active means hit-call score of the fitted dose curve at least 0.9, where 1 is the maximum;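 further: human neural progenitor cells hNP1 derived from WA09 embryonic stem cells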)
Summary of the method: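 Human neuroprogenitors (hNP1, WA09 lineage) receive test chemical after 40 to 44 hours of attachment. A four-hour BrdU pulse begins twenty hours later, followed by fixation and high content imaging; signal is referenced to DMSO controls.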

[9] = CCTE_Mundy_HCI_hN2_NOG_NeuriteLength: CCTE's Neurite Outgrowth Assay in human hN2 cells for Neurite Length, Mundy Lab (AID 2284220; active means hit-call score of the fitted dose curve at least 0.9, where 1 is the maximum)
Summary of the method: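 Using βIII-tubulin immunofluorescence and Hoechst nuclear counterstain, this component quantifies neurite length in hNP1-derived neurons.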

[10] = CCTE_Mundy_HCI_hN2_NOG_NeuriteCount: CCTE's Neurite Outgrowth Assay in human hN2 cells for Neurite Count, Mundy Lab (AID 2284219; active means hit-call score of the fitted dose curve at least 0.9, where 1 is the maximum)
Experimental: CCTE_Mundy_HCI_hN2_NOG is a multiplexed, cell-based-readout assay that uses immature neurons derived from hNP1 neuroprogenitor cells with measurements taken at 50.33 hours after chemical dosing in a microplate: 96-well plate.CCTE_Mundy_HCI_hN2_NOG_NeuriteCount is one of four components of the CCTE_Mundy_HCI_hN2_NOG assay. It measures neurite outgrowth related to number of neurites using High Content Imaging of fluorescently labelled markers.[…] Using a type of morphology reporter, loss -of-signal activity can be used to understand developmental effects.
Exposure starts 2 hours post-plating by adding 10 ul of the working solution to 90 ul of media in the wells for a 1/10 dilution. Forty-eight hours after chemical treatment cells are fixed by direct addition of 100 ul of warm (37C) Dulbecco's phosphate buffered saline (DPBS) fixative solution containing 8% paraformaldehyde, 8% sucrose, and 0.1% of 3 mg/ml Hoechst 33342 into each well. Primary antibodies are prepared by dilution in Immunocytochemical Staining Buffer (ISB), 10X Dulbecco's PBS, 0.1% Saponin, 5% Bovine Serum Albumin, 0.5% NaN3 (Sodium Azide) and betaIII-tubulin (rabbit anti-betaIII-tubulin, 1:800) followed by Alexa Fluor-488 secondary (1:500) to label neuronal cell bodies and neurites. A Cellomics ArrayScan VTi HCS Reader is used for automated image acquisition and analysis of neurite outgrowth.

Measured: AC50

OCCC(F)(F)C(F)(F)C(F)(F)C(F)(F)C(F)(F)C(F)(F)F
inactive: [1] | [2] | [3] | [4] | [5]
active: [1] 30 µM | [4] 49.1 µM | [5] 43.1 µM

CC#C[C@]1(O)CC[C@H]2[C@@H]3CCC4=CC(=O)CCC4=C3[C@@H](c3ccc(N(C)C)cc3)C[C@@]21C
active: [6] 17.9 µM and 23.1 µM | [7] 16.7 µM and 24.8 µM | [8] 18 µM and 23.2 µM

FC(F)(I)C(F)(F)C(F)(F)C(F)(F)C(F)(F)C(F)(F)I
active: [1] 25.6 µM [middle of 5 runs] | [3] 20.6 µM [middle of 5 runs]

C[C@@H]1C[C@H]2[C@@H]3CCC4=CC(=O)C=C[C@]4(C)[C@@]3(F)[C@@H](O)C[C@]2(C)[C@@]1(O)C(=O)COP(=O)(O)O
active: [1] 0.485 µM | [4] 863 nM and 1.34 µM | [5] 0.1 µM
inactive: [1] | [2] | [3]

OCCC(F)(F)C(F)(F)C(F)(F)C(F)(F)C(F)(F)C(F)(F)C(F)(F)C(F)(F)F
inactive: [8]
active: [1] 43.4 µM and 40.7 µM | [2] 50.6 µM and 53.6 µM | [3] 45.1 µM and 45.8 µM | [4] 53.1 µM and 52.6 µM | [5] 44.1 µM and 43.9 µM

CCCCCCCCCCCCCC[N+](C)(C)C
active: [1] 11.5 µM | [2] 45.3 nM | [3] 2.81 µM | [4] 4.27 µM | [5] 1.48 µM

NCC(F)(F)C(F)(F)C(F)(F)C(F)(F)C(F)(F)C(F)(F)C(F)(F)F
inactive: [1] | [2] | [3] | [4] | [5]

CN1CCC[C@H]1c1cccnc1
inactive: [9] | [7]

CC1=C(/C=C/C(C)=C/C=C/C(C)=C/C(=O)O)C(C)(C)CCC1
active: [10] 12.1 µM | [9] 0.417 µM
inactive: [7]

C=C(C)C(=O)OCCC(F)(F)C(F)(F)C(F)(F)C(F)(F)C(F)(F)C(F)(F)F
inactive: [8] | [1] | [2] | [3] | [4] | [5]
